Growth data for eight compounds are collected here from PubChem BioAssay (NCI).

Test systems include SR leukemia; RPMI-8226 leukemia; OVCAR-8 ovarian; OVCAR-5 ovarian; OVCAR-4 ovarian; SK-OV-3 ovarian; IGROV1 ovarian; OVCAR-3 ovarian; NCI/ADR-RES ovarian; T-47D breast; BT-549 breast; MDA-MB-435 melanoma; SW-620 colon; MCF7 breast; HCT-116 colon; HCC-2998 colon; KM12 colon; MDA-MB-468 breast; HS 578T breast.
Holding throughout (assay): NCI-60 one-dose screen, 48 h (100 = growth as untreated, 0 = no growth, -100 = all killed)
Conditions in all cases: 10 µM unless noted

The panel holds about 83,000 compounds, 20% with a hit somewhere; the sample as a whole holds those more often.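 Testing used 96-well plates and a 48-hour single-concentration exposure. Example: -40 means 40% of the starting cells died.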 A number with no mark means an inactive call. Active and inactive are the calls of the source. How the source made its calls: active means growth percent below 10; inactive means the rest.

In the case of `O=C(COc1ccc(NC(=O)Nc2ccc(Cl)c(Cl)c2)cc1)N=Nc1c(O)[nH]c2ccc(Cl)cc12`, the growth in the assay on SR leukemia is 3.93% (active); in the assay with RPMI-8226 leukemia, 6.94% (active); in the assay with OVCAR-8 ovarian it was -48.4% (active); with OVCAR-5 ovarian, -28% (active); in the assay on OVCAR-4 ovarian, -16.6% (active); with SK-OV-3 ovarian, -22.2% (active). The growth in the assay with IGROV1 ovarian is -48.6% (active); in the assay on OVCAR-3 ovarian, -81.7% (active); with NCI/ADR-RES ovarian, 85.2%; in the assay on T-47D breast, -13% (active); with BT-549 breast, -71.7% (active); with MDA-MB-435 melanoma, -61.4% (active). The growth was -46.9% (active) in the assay with SW-620 colon; 3.54% (active) in the assay on MCF7 breast; -53.5% (active) in the assay on HCT-116 colon; -51.4% (active) in the assay on HCC-2998 colon; -87.9% (active) in the assay on KM12 colon; -51% (active) in the assay with MDA-MB-468 breast.
Consider `NS(=O)(=O)c1ccc(N=Nc2c(O)n(CC(=O)Nc3ccccc3Cl)c3ccccc23)cc1`, for which the growth in the assay on SR leukemia is 26.9%; with RPMI-8226 leukemia, 29%; in the assay with OVCAR-8 ovarian, 1.19% (active); in the assay on OVCAR-5 ovarian it was 56.3%; with OVCAR-4 ovarian, 53%; with SK-OV-3 ovarian, 36.7%. The growth in the assay on IGROV1 ovarian is 18%; in the assay with OVCAR-3 ovarian, 21.3%; with NCI/ADR-RES ovarian it was 30.4%; with T-47D breast, 19.7%; in the assay on BT-549 breast it was -4.12% (active); in the assay with MDA-MB-435 melanoma, 34.5%. Further, the growth is 24.5% in the assay with SW-620 colon; 6% (active) with MCF7 breast; 8.6% (active) in the assay with HCT-116 colon; 28.3% in the assay with HCC-2998 colon; 17.1% with KM12 colon; 26.3% in the assay on MDA-MB-468 breast.
`COC1=C[C@]23CCC(=O)N2CCc2cc4c(cc2[C@@H]3[C@@H]1OC(=O)[C@H](C)O)OCO4`: the growth in the assay with SR leukemia was -11.9% (active); in the assay on RPMI-8226 leukemia, -17.9% (active); in the assay with OVCAR-8 ovarian it was 29.1%; in the assay with OVCAR-5 ovarian, 46.4%; in the assay with OVCAR-4 ovarian it was 13.1%; in the assay on SK-OV-3 ovarian it was 23.5%. In addition, the growth is 20% in the assay with IGROV1 ovarian; -2.32% (active) with OVCAR-3 ovarian; 53.9% in the assay with HS 578T breast; 42.4% in the assay on T-47D breast; 2.51% (active) in the assay on BT-549 breast; 34.6% in the assay on MDA-MB-435 melanoma. Also, the growth in the assay with SW-620 colon was 13.6%; in the assay on MCF7 breast, -5.57% (active); in the assay on HCT-116 colon, 1.88% (active); with HCC-2998 colon, -29.9% (active); in the assay with KM12 colon, 18.9%; in the assay with MDA-MB-468 breast it was -17% (active).
Take `CN(C)c1nc(NCCNS(=O)(=O)c2ccc(C(=O)/C=C/c3ccc(Cl)cc3)cc2)nc(Nc2ccc(F)cc2)n1`: the growth is -41.1% (active) with SR leukemia; -17.6% (active) in the assay with RPMI-8226 leukemia; -73.5% (active) in the assay with OVCAR-8 ovarian; -67% (active) in the assay with OVCAR-5 ovarian; -28.3% (active) in the assay on OVCAR-4 ovarian; 26% with SK-OV-3 ovarian. Further, the growth in the assay on IGROV1 ovarian is -49.6% (active); in the assay on OVCAR-3 ovarian, -94.8% (active); with HS 578T breast it was 25.8%; with T-47D breast, -10% (active); in the assay on BT-549 breast, -66.9% (active); with MDA-MB-435 melanoma it was -87.8% (active). For the same compound, the growth with SW-620 colon was -95.1% (active); in the assay on MCF7 breast, -77.1% (active); in the assay on HCT-116 colon it was -91.4% (active); in the assay with HCC-2998 colon, -91.6% (active); with KM12 colon, -83.6% (active); in the assay with MDA-MB-468 breast, -25.9% (active).
As for `COc1ccc2[nH]cc(-c3nnc(N)nc3-c3cn(C)c4ncc(Br)cc34)c2c1`, the growth in the assay on SR leukemia is 49.6%; with RPMI-8226 leukemia it was 74.5%; with OVCAR-8 ovarian, 75.8%; in the assay with OVCAR-5 ovarian, 84.8%; in the assay with OVCAR-4 ovarian, 69.1%; in the assay with SK-OV-3 ovarian it was 95.2%. Also, the growth with IGROV1 ovarian is 58.4%; in the assay on OVCAR-3 ovarian, 65.7%; in the assay on HS 578T breast it was 55.7%; in the assay on T-47D breast it was 62.5%; in the assay with BT-549 breast, 64.1%; in the assay on MDA-MB-435 melanoma it was 81.9%. For the same compound, the growth in the assay on SW-620 colon is 87.9%; in the assay on MCF7 breast, 68.7%; in the assay with HCT-116 colon it was 79.6%; with HCC-2998 colon, 80.2%; with KM12 colon it was 75.5%; in the assay on MDA-MB-468 breast, 42.9%.
As for `O=C(COc1ccc2c(c1)CCCC(=O)N2)NCc1ccccc1`, the growth in the assay on SR leukemia was 27.6%; in the assay with RPMI-8226 leukemia, 94.9%; in the assay on OVCAR-8 ovarian, 99.5%; in the assay with OVCAR-5 ovarian it was 101%; with OVCAR-4 ovarian, 92%; in the assay with SK-OV-3 ovarian it was 89.5%. Moreover, the growth with IGROV1 ovarian is 111%; with OVCAR-3 ovarian, 85.4%; in the assay with HS 578T breast, 94.2%; in the assay with T-47D breast, 95.7%; in the assay on BT-549 breast it was 104%; in the assay on MDA-MB-435 melanoma it was 3.41% (active). For the same compound, the growth in the assay on SW-620 colon is 60.9%; in the assay on MCF7 breast it was 59.3%; in the assay on HCT-116 colon, 93.5%; with HCC-2998 colon, 95.9%; with KM12 colon, 58.9%; in the assay with MDA-MB-468 breast it was 28.8%.
With `Cc1ccc(-c2nc(C#N)c(S(=O)(=O)N3CCN(S(=O)(=O)c4ccccc4)CC3)o2)cc1`, the growth in the assay with SR leukemia was -48.1% (active); with RPMI-8226 leukemia, -24.5% (active); in the assay on OVCAR-8 ovarian, 1.2% (active); in the assay with OVCAR-5 ovarian, 19.5%; with OVCAR-4 ovarian it was -1.2% (active); in the assay with SK-OV-3 ovarian, 115%. The growth with IGROV1 ovarian is -63.6% (active); in the assay on OVCAR-3 ovarian, 1.2% (active); with NCI/ADR-RES ovarian it was 4.76% (active); with T-47D breast, -1.54% (active); with BT-549 breast it was -19% (active); in the assay on MDA-MB-435 melanoma, 30.1%. In addition, the growth in the assay on SW-620 colon was -86.9% (active); in the assay with MCF7 breast, -30.6% (active); with HCT-116 colon it was -81.4% (active); with HCC-2998 colon, 56.2%; in the assay with KM12 colon, 77.4%; in the assay with MDA-MB-468 breast it was -49.3% (active).
In the case of `Cc1ccc(NC(=O)CN2CCN(c3ncnc4c3cnn4-c3ccccc3)CC2)cc1`, the growth in the assay with SR leukemia was 52.6%; with RPMI-8226 leukemia it was 75.8%; in the assay with OVCAR-8 ovarian, 71.4%; with OVCAR-5 ovarian, 98%; in the assay on OVCAR-4 ovarian, 82.9%; in the assay with SK-OV-3 ovarian it was 112%. Besides, the growth in the assay with IGROV1 ovarian is 81.3%; in the assay on OVCAR-3 ovarian, 103%; in the assay on HS 578T breast, 77.7%; in the assay with T-47D breast, 78.9%; in the assay with BT-549 breast, 85%; in the assay with MDA-MB-435 melanoma, 94.2%. Also, the growth was 99.9% in the assay on SW-620 colon; 74.2% with MCF7 breast; 76.3% with HCT-116 colon; 102% in the assay with HCC-2998 colon; 89.9% with KM12 colon; 87.1% with MDA-MB-468 breast.
